Most compounds without a hit are left out; they make up all but 2.4% or so of the library.
A3A deaminase = APOBEC3A ssDNA deaminase inhibitors, primary screen, selectivity assay for APOBEC3G inhibitor project, biochemical, FAM/TAMRA oligo cleavage fluorescence | recombinant A3A, FAM/TAMRA ssDNA deamination fluorescence | inhibition, % at 20 µM | actives 0.41% (n = 330,000) | AID 493011, 2011;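 active means at least 40% inhibition at 20 µM here, with at most 30% in a related deaminase screen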;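 further: plate controls were A3A with DMSO for no effect and wells lacking A3A enzyme for full effect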
Target sequence (P31941 whole entry, looked up): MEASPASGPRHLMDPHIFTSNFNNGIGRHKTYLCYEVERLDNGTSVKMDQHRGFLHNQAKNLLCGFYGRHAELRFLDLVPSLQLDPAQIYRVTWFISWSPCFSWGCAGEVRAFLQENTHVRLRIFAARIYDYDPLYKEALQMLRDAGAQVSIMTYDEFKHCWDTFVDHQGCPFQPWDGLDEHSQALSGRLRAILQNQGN
APOBEC3G inh = APOBEC3G DNA deaminase inhibitors, primary screen, biochemical, fluorescence, single-stranded DNA substrate, uHTS | DNA dC->dU-editing enzyme APOBEC-3G (Homo sapiens), Q9HC16 | recombinant A3G, ssDNA deamination FAM/TAMRA fluorescence | inhibition, % at 20 µM | actives 0.28% (n = 330,000) | AID 493012, 2011;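 active means inhibition of at least 40% at 20 µM, with no more than 30% in the related APOBEC3A deaminase screen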;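 further: plate controls were DMSO wells with A3G for no effect and wells lacking A3G enzyme for full effect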
Target sequence (Q9HC16 whole entry, looked up): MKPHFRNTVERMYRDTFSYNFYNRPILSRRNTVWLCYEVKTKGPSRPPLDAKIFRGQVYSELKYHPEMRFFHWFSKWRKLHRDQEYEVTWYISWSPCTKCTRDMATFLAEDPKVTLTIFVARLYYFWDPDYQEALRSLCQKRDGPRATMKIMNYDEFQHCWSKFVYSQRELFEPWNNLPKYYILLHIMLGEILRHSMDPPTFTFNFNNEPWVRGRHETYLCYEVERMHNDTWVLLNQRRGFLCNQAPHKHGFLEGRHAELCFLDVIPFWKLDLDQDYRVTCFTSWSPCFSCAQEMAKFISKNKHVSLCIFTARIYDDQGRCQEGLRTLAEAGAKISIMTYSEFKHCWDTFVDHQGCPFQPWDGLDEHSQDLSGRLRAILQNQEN
Yeast superoxide = reduction of superoxide in aged yeast, primary screen, HTS; superoxide response (% of plate mean), % at 10 µM; S. cerevisiae aged cells, superoxide DHE fluorescence; stronger effect = lower value; AID 2690, 2010; actives 0.18% (n = 330,000);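 active means superoxide response under a set limit, about three screen SD below normal, cut at about 65% in these data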;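 further: yeast aged for seven days with compound at 30 °C before DHE staining; 100% = average MFI of all compound-treated wells on the plate with controls excluded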
M18AAP inhibitor = PfM18AAP inhibitors, malaria aminopeptidase, primary screen, biochemical, QFRET, recombinant enzyme; M18 aspartyl aminopeptidase (Plasmodium falciparum 3D7); H-Glu-NHMec fluorogenic cleavage; inhibition, % at 7.35 µM; actives 1.2% (n = 290,000); AID 1822, 2009;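 active means inhibition above the campaign mean inhibition over all tested compounds plus 3 SD, cut at about 28% in these data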;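 further: 0% = plate median of test compound wells and 100% = 2 mM ZnCl2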
PfGluPho inh = PfG6PD enzyme inhibitors, primary screen, biochemical, fluorescence intensity, uHTS | glucose-6-phosphate dehydrogenase-6-phosphogluconolactonase (Plasmodium falciparum 3D7) | PfGluPho enzyme, NADPH resazurin-diaphorase fluorescence | inhibition, % at 20 µM | actives 0.78% (n = 350,000) | AID 504690, 2011;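 active means inhibition reaching at least a set limit at 20 µM in the primary screen, cut at about 59% in these data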;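 further: 0% = DMSO wells with substrate and 100% = DMSO wells lacking glucose-6-phosphate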
APOBEC3G confirm = APOBEC3G deaminase inhibitor retest, confirmation, biochemical, fluorescence, single-stranded DNA substrate, single concentration; shares compounds with APOBEC3G inh; recombinant A3G ssDNA deaminase, UDG/FAM-TAMRA fluorescence; inhibition, % at 20 µM; actives 72% (n = 890); AID 493152, 2011;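 active means inhibition reaching a set limit in any replicate at 20 µM, the limit being 80% of the first screen's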
UDG A3G counter = E. coli UDG inhibitors, confirmation, counter-screen for APOBEC3G inhibitor project, biochemical, single concentration, fluorescence, FAM/TAMRA oligo | shares compounds with APOBEC3G inh | UDG counterscreen | inhibition, % at 20 µM | 710 tested, under 10 active;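 active means compounds giving 40% or more inhibition at 20 µM in any one of the three replicates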;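 further: plate controls were DMSO wells with UDG and oligo for no effect and DMSO wells lacking both for full effect; inhibitors lower the FAM signal released by uracil excision and alkaline cleavage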
PfG6PD confirm = PfG6PD inhibitors, hit retest, confirmation, biochemical, fluorescence intensity, single concentration. shares compounds with PfGluPho inh. recombinant PfGluPho, NADPH-diaphorase-resazurin fluorescence. inhibition, % at 20 µM. actives 34% (n = 2,400). AID 504753, 2011;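 active means inhibition of at least 50% at 20 µM in any single replicate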;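 further: 0% = DMSO with substrate and 100% = DMSO lacking glucose-6-phosphate substrate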
Diaph ctr 10uM = diaphorase inhibitors and chemical oxidizers, confirmation, counter-screen for P. falciparum G6PD inhibitor project, biochemical, fluorescence intensity, 10 µM NADPH. shares compounds with PfGluPho inh. diaphorase-coupled resazurin reduction, NADPH 10 uM. inhibition, % at 20 µM. actives 39% (n = 820);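 active means average inhibition reaching 50% or more with the compound at 20 µM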;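 further: resorufin red fluorescence formed as diaphorase reduces resazurin using NADPH; 0% = DMSO with enzyme and 100% = DMSO without enzyme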
Diaph ctr 30uM = diaphorase inhibitors and chemical oxidizers, confirmation, counter-screen for P. falciparum G6PD inhibitor project, biochemical, fluorescence intensity, 30 µM NADPH | Diaphorase/resazurin coupled assay, resorufin fluorescence | shares compounds with PfGluPho inh | actives 29% (n = 820) | AID 504863, 2011 | inhibition, % at 20 µM;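 active means inhibition averaging 50% or more, tested at 20 µM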;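 further: 0% = DMSO with enzyme and 100% = DMSO wells lacking diaphorase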
Active calls of the source: *; i = inactive; . = not tested or not shown; ! = a repeat was not active.

SMILES	A3A deaminase	APOBEC3G inh	Yeast superoxide	M18AAP inhibitor	PfGluPho inh	APOBEC3G confirm	UDG A3G counter	PfG6PD confirm	others
CCN(CC)c1ccc(NC(=O)c2ccccc2)cc1S(=O)(=O)Nc1ccccc1OC	4	50*	83	16	74*	48*	1	31
CCN(CC)CCNC(=O)CCCCn1c(=S)[nH]c2c([nH]c3ccc(OC)cc32)c1=O	-3	69*	102	1	64*	84*	8	47*	Diaph ctr 10uM=-3;Diaph ctr 30uM=-8
Nc1cc(S(=O)(=O)Nc2cc(Cl)ccc2Cl)ccc1N1CCOCC1	1	48*	78	7	61*	34*	6	23
O=c1c(O)c(-c2cc(O)c(O)c(O)c2)oc2cc(O)cc(O)c12	21	41*	115	.	67*	73*	2	47
COc1cc(OC)c(C(=O)OCC(=O)Nc2ccc(S(=O)(=O)N3CCOCC3)cc2)cc1OC	13	8	108	.	-8	.	.	.
COc1ccc(C(=O)NNC(=O)C(=O)NC2CCCCC2)cc1	-3	-4	88	5	-23	.	.	.
O=C(NC(=S)Nc1ccccc1O)c1cncc(Br)c1	-4	-5	76	.	-14	.	.	.
O=C(Nc1cc(S(=O)(=O)N2CCOCC2)ccc1N1CCCCC1)c1ccc(Cl)cc1	3	59*	79	.	80*	68*	-1	40
NC(=O)CSc1nnc(-c2ccc(O)cc2)n1Cc1ccco1	0	0	88	2	14	.	.	.
Cc1ccc(C(=O)Nc2sc(C)c(C)c2C(=O)c2ccccc2)cc1	3	40*	96	-1	82*	29*	-3	24
CC1CC(C)CN(C(=O)CCCNC(=O)c2ccc(Cl)cc2)C1 (stereo unspecified)	4	3	79	-3	-6	.	.	.
C=CCOC(=O)COc1ccc2c3c(c(=O)oc2c1)CCCC3	.	.	.	.	11	.	.	.
CN1CCN(C(=O)c2ccc(Cl)cc2)CC1	0	-6	109	-5	-22	.	.	.
Cc1ccc(NC(=O)c2ccc(Cl)c(N3C(=O)C=CC3=O)c2)cc1	-5	46*	101	-8	100*	53*	-7	100*	Diaph ctr 10uM=-22;Diaph ctr 30uM=-7
CCN(C(C)=O)c1cnc(C=NNC(N)=S)c2ccccc12	.	.	.	.	34	.	.	.
CCSS(=O)(=O)c1cccc2cccnc12	-2	68*	i	-161	80*	66*	-1	2
Cc1nc2ccc(Nc3nc4cc(S(=O)(=O)N5CCOCC5)ccc4o3)cc2s1	7	56*	120	1	93*	47*	3	54*	Diaph ctr 10uM=19;Diaph ctr 30uM=24
Cc1cnc(NC(=O)CN2CCN(c3ccccn3)CC2)s1	-2	-1	114	2	-1	.	.	.
COc1cc2c(cc1OC)CN(C(=O)c1cc(S(=O)(=O)N3CCOCC3)c(Cl)cc1Cl)CC2	2	1	114	-3	-5	.	.	.
CCN(C(=O)Cn1ccc(C(F)(F)F)n1)c1c(N)n(Cc2ccccc2)c(=O)[nH]c1=O	-2	-2	112	.	9	.	.	.
CCSc1nc2cc(S(=O)(=O)N3CCOCC3)ccc2o1	11	62*	109	.	71*	45*	5	50*	Diaph ctr 10uM=-18;Diaph ctr 30uM=-21
O=C(NNC(=O)c1ccncc1)Nc1cc(Cl)ccc1Cl	.	.	.	.	-14	.	.	.
COc1ccc(C(CNC(=O)COc2cccc(C(F)(F)F)c2)N2CCCC2)cc1 (stereo unspecified)	2	-3	79	.	-18	.	.	.
O=C(Cc1ccc(Cl)cc1)OCC(=O)N1CCCCCC1	1	-1	110	.	-1	.	.	.
Cc1cc(C)c2c(=O)n(CC(=O)NC3CCCC3)sc2n1	-2	51*	90	56*	90*	83*	-1	73*	Diaph ctr 10uM=-32;Diaph ctr 30uM=-16
SMILES	A3A deaminase	APOBEC3G inh	Yeast superoxide	M18AAP inhibitor	PfGluPho inh	APOBEC3G confirm	UDG A3G counter	PfG6PD confirm	others
Cc1c(Cc2ccc3c(c2)OCO3)sc(NC(=O)C2CC2)c1C(N)=O	0	48*	104	1	70*	31	.	34
CCCCCN(C(=O)CCC(=O)OCC(=O)c1ccc(C(C)CC)cc1)c1c(N)n(CCCC)c(=O)[nH]c1=O (stereo unspecified)	1	4	100	.	1	.	.	.
Cc1cccc(C(=O)NNC(=O)C2CC2)c1	-8	-5	95	0	-4	.	.	.
COc1cc(C(=O)OCC(=O)Nc2ccccc2)cc2c1OCCO2	.	.	.	.	-8	.	.	.
CCOC(=O)c1c(NC(=O)c2ccccc2Cl)sc2c1CCc1ccccc1-2	-1	57*	110	-11	72*	75*	-3	28
Cc1ccc(/C=C/C(=O)NC2CCCCCCC2)o1	10	50*	98	-35	81*	38*	-3	52*	Diaph ctr 10uM=3;Diaph ctr 30uM=-3
Cc1cccc(OCCn2c(=S)[nH]c3ccccc32)c1	8	62*	108	-2	68*	46*	-1	32
CN1CCc2cccc3c2[C@H]1Cc1ccc(O)c(O)c1-3	-11	51*!	145	35*	87*	103*	0	89*	Diaph ctr 10uM=21;Diaph ctr 30uM=3
N#Cc1ccc(N=c2ssnc2Cl)cc1	-2	73*	110	28	93*	91*	-3	56*	Diaph ctr 10uM=-32;Diaph ctr 30uM=-24
CCC(=O)NC1=C(Cl)C(=O)C(NC(=O)CC)=C(Cl)C1=O	-4	87*	.	-38	114*	96*	-2	114*	Diaph ctr 10uM=98*;Diaph ctr 30uM=97*
Cc1ccc(-c2ccc(/C=C/C(=O)c3ccccc3)o2)cc1	-3	22	87	-9	11	.	.	.
Cc1ccc(C(=O)COc2nc(C)cc(C)c2C#N)cc1	-4	-11	119	-6	-4	.	.	.
CC(C)(C)NC(=O)Nc1ccc(F)c(Cl)c1	-2	-3	97	1	17	.	.	.

Bioassay records from PubChem BioAssay.
